Measured values from the supplement of paper PMC10077471.
Whole data set: some 1,900 compounds, median “excess over highest single agent (ExcessHSA) synergy score, 6x6 matrix” near -83, cut for the lowest 2% near -370. Only a selection was taken, and the lowest values are over-represented in it overall.

These compounds were tested on NCI-H446 (assay: excess over highest single agent (ExcessHSA) synergy score, 6x6 matrix; higher = less synergy (more negative = stronger synergy)). Conditions: 72 h; CellTiter-Glo viability.

Structure (SMILES) | excess over highest single agent
c1ccc2c(CCNc3ccc(Nc4ccncc4)cc3)c[nH]c2c1 + Cc1sc2c(c1C)C(c1ccc(Cl)cc1)=N[C@@H](CC(=O)OC(C)(C)C)c1nnc(C)n1-2 [NCGC00250412-19] | -76.1
Nc1ccn([C@@H]2O[C@H](CO)[C@@H](O)C2(F)F)c(=O)n1 + Cc1sc2c(c1C)C(c1ccc(Cl)cc1)=N[C@@H](CC(=O)OC(C)(C)C)c1nnc(C)n1-2 [NCGC00250412-19] | -379
Nc1ccn([C@@H]2O[C@H](CO)[C@@H](O)[C@@H]2O)c(=O)n1 + Cc1sc2c(c1C)C(c1ccc(Cl)cc1)=N[C@@H](CC(=O)OC(C)(C)C)c1nnc(C)n1-2 [NCGC00250412-19] | -107
Cc1cc(SCc2sc(-c3ccc(C(F)(F)F)cc3)nc2C)ccc1OCC(=O)O + Cc1sc2c(c1C)C(c1ccc(Cl)cc1)=N[C@@H](CC(=O)OC(C)(C)C)c1nnc(C)n1-2 [NCGC00250412-19] | -98.3
CC(=O)O/N=C1/C(c2c(O)[nH]c3cc(Br)ccc23)=Nc2ccccc21 + Cc1sc2c(c1C)C(c1ccc(Cl)cc1)=N[C@@H](CC(=O)OC(C)(C)C)c1nnc(C)n1-2 [NCGC00250412-19] | 54.4
CC(=O)N1CCN(c2ccc(OCc3nn(C)c(C)c3-c3cccc4c(CCCOc5cccc6ccccc56)c(C(=O)O)n(Cc5cccnc5)c34)cc2)CC1 + Cc1sc2c(c1C)C(c1ccc(Cl)cc1)=N[C@@H](CC(=O)OC(C)(C)C)c1nnc(C)n1-2 [NCGC00250412-19] | 97.8
O=c1c(-c2ccc(O)cc2)coc2cc(O[C@@H]3O[C@H](CO)[C@@H](O)[C@H](O)[C@H]3O)ccc12 + Cc1sc2c(c1C)C(c1ccc(Cl)cc1)=N[C@@H](CC(=O)OC(C)(C)C)c1nnc(C)n1-2 [NCGC00250412-19] | -180
Cc1cc(OCCCS(C)(=O)=O)cc(C)c1-c1cccc(COc2ccc3c(c2)OC[C@H]3CC(=O)O)c1 + Cc1sc2c(c1C)C(c1ccc(Cl)cc1)=N[C@@H](CC(=O)OC(C)(C)C)c1nnc(C)n1-2 [NCGC00250412-19] | -123
Cc1c(NC(=O)c2ccc(C(C)(C)C)cc2)cccc1-c1cn(C)c(=O)c(Nc2ccc(C(=O)N3CCOCC3)cc2)n1 + Cc1sc2c(c1C)C(c1ccc(Cl)cc1)=N[C@@H](CC(=O)OC(C)(C)C)c1nnc(C)n1-2 [NCGC00250412-19] | -90.9
Nc1ccn([C@@H]2O[C@H](CO)[C@@H](O)[C@H]2O)c(=O)n1 + Cc1sc2c(c1C)C(c1ccc(Cl)cc1)=N[C@@H](CC(=O)OC(C)(C)C)c1nnc(C)n1-2 [NCGC00250412-19] | -268
